Assay outcomes deposited in PubChem BioAssay by Broad Institute.
MLL AF4-AF9 inh = MLL-AF4/AF9 protein interaction inhibition. AID 651704. 350,000 compounds, 0.47% hits. inhibition, % at 10 µM. AlphaScreen, biotin-AF4 peptide binding to FLAG-AF9. P42568;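 active = every replicate reaching a set inhibition limit, whatever the replicate mean, cut at about 25% in these data; inconclusive = mean inhibition reaches that limit but some replicates miss it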;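 also: 0% = plate neutral control median and 100% = total signal loss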
Target sequence (P42568 whole entry, looked up): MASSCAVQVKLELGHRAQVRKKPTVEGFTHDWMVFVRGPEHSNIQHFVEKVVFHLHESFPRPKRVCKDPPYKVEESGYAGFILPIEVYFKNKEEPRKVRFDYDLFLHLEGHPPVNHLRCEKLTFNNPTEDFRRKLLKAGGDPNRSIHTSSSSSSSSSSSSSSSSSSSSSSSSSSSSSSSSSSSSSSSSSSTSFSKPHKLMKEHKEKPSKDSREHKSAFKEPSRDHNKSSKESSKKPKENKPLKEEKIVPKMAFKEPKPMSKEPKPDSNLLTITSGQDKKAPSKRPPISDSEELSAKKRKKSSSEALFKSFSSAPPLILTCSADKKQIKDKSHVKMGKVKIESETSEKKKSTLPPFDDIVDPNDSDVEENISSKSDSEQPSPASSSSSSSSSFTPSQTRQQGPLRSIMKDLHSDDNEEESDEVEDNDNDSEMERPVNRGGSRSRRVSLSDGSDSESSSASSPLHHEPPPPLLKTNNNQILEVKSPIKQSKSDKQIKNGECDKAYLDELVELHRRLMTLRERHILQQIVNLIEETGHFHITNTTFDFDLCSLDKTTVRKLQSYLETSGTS
Wnt act = activates Wnt/beta-catenin signaling in a reporter cell assay; activator, plate reader; activation, % at 9.35 µM; 300,000 compounds, 1.2% hits; AID 743398; in the data active = activation above about 30%, passing the limit was not always enough; inconclusive = no clear call, values can overlap the other calls;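 also: 0% = neutral control wells and 100% = positive control wells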
MITF act = MITF TRPM1 promoter activation in melanoma cells; SK-MEL-5 TRPM1-promoter luciferase, 24 h; % of positive control, neutral wells = 0; activation, % at 12.5 µM; 300,000 compounds, 0.75% hits;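 active = mean activation of at least 80% with every replicate also reaching 80%; inconclusive = mean reaches 80% but some replicate falls short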;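 also: 0% = neutral control wells and 100% = parthenolide positive control wells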
rRNA inh HTS = inhibitors of bacterial rRNA selective over humanized ribosomes. GFP signal change (wild-type ribosome), % (concentration not given with the values). 350,000 compounds, 1.6% hits. E. coli WT GFP vs humanized-ribosome RFP mutants, fluorescence, 24 h; stronger effect = lower value; DMSO median 0, no signal -100;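 active = significant combined selectivity score with lowered wild-type GFP, culture density cut under 30%, mutant RFP and density less affected; inactive = any of these conditions unmet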
esBAF inh = blocks esBAF chromatin remodeling in mouse ES cells; Bmi1-luciferase knock-in reporter, 24 h; 100% = twice the neutral-well signal; reporter increase, % at 12.5 µM; 350,000 compounds, 2% hits; in the data active = activation above about 40%; inconclusive = no clear call, values can overlap the other calls;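 also: 0% = median of the plate's neutral control wells and 100% = double that signal; a rise in the Bmi1 reporter signal indicates esBAF inhibition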
* marks the source's active call; other numbers are inactive results; ? = inconclusive; · = no result given. Rows were chosen to be rich in hits. Some 3.7% of all compounds tested hit in one or more screens of this group.

SMILES	MLL AF4-AF9 inh	Wnt act	MITF act	rRNA inh HTS	esBAF inh
Cc1ccc(NCc2nnc(SCC(N)=O)o2)c(C)c1	0	-1	-11	14	·
COc1cc(C(O)c2nc(-c3ccc4ccccc4c3)cs2)ccc1F (stereo not given)	-8	2	·	-11	21
O=C(COC(=O)c1cccc(Cl)c1Cl)NC1CCCC1	1	0	12	-3	7
Cc1ccc(NC(=O)C2Cc3ccccc3CN2C(=O)c2ccccc2)cc1Cl (stereo not given)	·	·	10	·	17
Oc1[nH]c(=S)sc1C=C1N=c2ccccc2=N1	2	42*	·	-19	26
Cc1ccc(-n2cc(-c3ccccc3)c3c(=O)[nH]cnc32)cc1	-4	0	-3	-14	·
COC(=O)c1cc2c(s1)-c1ccccc1CC2	·	3	36	·	32
Cc1cccc(OCc2nc3ccccc3c(=O)n2N)c1	·	25	67	·	59*
Cc1ccsc1/C=N/Nc1ncc(Cl)cc1Cl	·	4	·	·	55*
CCc1nc2ccc(C(=O)N(C)CCN(C)C)cn2c1N(CC)C(=O)NCCc1ccccc1	-1	0	·	16	13
O=C(c1ccc2oc(CCc3ccccc3)nc2c1)N1CCC(O)CC1	-4	26	92*	3	-10
COc1ccc(-c2ccc(SCC(=O)Nc3nnc(C)s3)nn2)cc1	2	35*	20	19	·
Fc1ccccc1-c1nc(-c2ccc(-c3nn[nH]n3)cc2)no1	-7	39*	47	-37	34
Cc1ccccc1Cn1nnc(-c2cccc(C(=O)O)c2)n1	·	39*	-1	·	15
Cc1ccc2c(C)c(C(=O)Nc3cccnc3)oc2c1	·	·	46	·	27
O=C(NCc1cccnc1)c1nc(-c2ccccc2)n(-c2ccccc2)n1	0	0	-8	-3	6
O=C(Nc1ccc(Cl)cc1)c1ccc2c(=O)n3c(nc2c1)CCCCC3	-2	1	·	-21	50*
Nc1ncncc1-c1ccc(Cl)cc1	-2	-3	15	-22*	3
COc1ccc(-n2nc3c(c2NC(=O)C2CC2)CS(=O)(=O)C3)cc1	2	-1	-6	6	-3
NS(=O)(=O)c1ccc(NC2=CC(=O)C(=O)c3ccccc32)cc1	6	0	·	-23	6
CCOC(=O)N1CCN(C(=O)c2ccc(-n3c(C)ccc3C)cc2)CC1	·	7	-4	·	-9
COCC#Cc1ccc2c(c1)O[C@@H](CN(C)Cc1ccccc1F)[C@H](C)CN([C@@H](C)CO)S2(=O)=O	2	·	·	-8	-2
COc1ccc(S(=O)(=O)NNC(=S)NCCc2ccccc2)c(OC)c1	-2	-2	-1	-25*	0
CCCCNC(=O)C1(C)CCCCN1C(=O)c1cc(C#N)cs1 (stereo not given)	0	1	·	7	1
O=C(CCS(=O)(=O)c1ccc(Cl)cc1)NCCN1C(=O)S/C(=C\c2ccccc2F)C1=O	1	0	11	-1	·
SMILES	MLL AF4-AF9 inh	Wnt act	MITF act	rRNA inh HTS	esBAF inh
O=C1c2ccccc2C(=O)N1CN(C(=O)c1ccccc1[N+](=O)[O-])c1ccc(F)cc1	9	1	2	-11	·
CCN(Cc1ccccc1)C(c1cccc(C#N)c1)c1nnnn1C(C)(C)C (stereo not given)	0	3	6	-6	-6
CCc1ccc(NS(=O)(=O)c2ccc3c(c2)oc(=O)n3C)cc1	35*	-1	-5	-7	6
C=CCSc1nnc(-c2sc(-c3ccccc3)nc2C)n1C	·	33*	·	·	·
COCCCNC(=O)Cc1ccc(S(=O)(=O)N2CCOCC2)s1	-7	55*	-2	7	1
Cc1cccc(C(=O)Nc2ccc3ccccc3c2)c1	-4	22	64	-16	47*
Nc1cccc2c(O)cccc12	·	6	-12	-28*	·
NC(=O)NC(c1ccc(Cl)cc1)c1ccccc1Cl (stereo not given)	-5	-1	-6	-35*	·
Cc1[nH]nc2ncc(C(=O)c3cc(Cl)cc(Cl)c3O)cc12	·	-5	-23	·	-8
Cc1ccccc1OCCCn1c(=O)sc2ccccc21	·	·	72	·	54*
CC(C)C(=O)c1c(C(C)C)nn2ccccc12	-3	-1	10	4	-10
Cc1ccc(-n2nc(C)c3c(C)c(CCC(=O)O)c(C)nc32)cc1	-2	4	-19	-8	-2
COc1c(Cl)cc(C(=O)Nc2cccnc2)cc1Cl	-6	0	·	-8	6
O=C(NCC1CCCO1)c1onc(CSc2ccc(F)cc2)c1C(=O)O (stereo not given)	-6	2	-2	6	6
O=C(Nc1ccc(Cl)cc1)c1cccnc1N1CCCCC1	·	·	19	·	-5
NC(=O)c1c(NC(=O)c2ccco2)sc2c1CCC2	·	·	62	·	103*
CCOC(=O)C(C)Oc1cccc2c(=O)n(CC(=O)Nc3ccc4c(c3)OCCO4)ccc12 (stereo not given)	45*	-2	-8	9	-4
Cc1ccccc1-n1c(SCC(=O)c2c(N)n(C3CC3)c(=O)[nH]c2=O)nnc1N1CCOCC1	0	-2	4	16	5
CCOCCCNC(=S)N(CCCN(C)C)Cc1cc2cc3c(cc2[nH]c1=O)OCCO3	1	-1	-3	18	-5
CCC(=O)Nc1ccc(N2CCCCC2)cc1	·	·	12	·	20
COc1ccc(Nc2nc(C(=O)NCc3ccco3)cs2)cc1	7	7	-4	-44*	·
CCN1C(=O)[C@H]2[C@@H](c3ccc(C)cc3)N3C(=O)N(c4ccc(C)cc4)C(=O)[C@@]3(CC)[C@H]2C1=O	-1	5	5	3	47*
O=C(O)c1cccc(Nc2nc(-c3cc4ccccc4oc3=O)cs2)c1	-6	8	16	3	51*
CCOC(=O)c1nc(C)sc1-c1ccnn1S(=O)(=O)c1ccc(C)cc1	0	0	·	-22*	·
Cc1ccc(Cl)cc1N1CCN(Cc2cc(=O)n3ccsc3n2)CC1	2	0	-1	-29*	·
COc1ccc(NC(=O)c2ccccc2)c([N+](=O)[O-])c1	5	7	43	17	·
Nc1c(C(=O)Nc2ccc(F)cc2)sc(=S)n1-c1ccccc1F	-1	5	51	10	54*
CC(C)C1=CC(=NS(=O)(=O)c2cccc([N+](=O)[O-])c2)C=C(C(C)C)C1=O	·	-1	-14	·	-10
COc1ccc(Cl)cc1NC(=O)CN(C)C(=O)c1sc2ccccc2c1Cl	-7	-2	-8	-1	3
